Key:
Assay in all cases: PBM binding z-score (relative to random genomic background probes); higher = stronger binding; sequences stand for … in GC…GCGATTGACAGCGTAGAATGAAGG
[1] = system: FXR:RXRa (NR concentration 270 nM, RXRa partner concentration 90 nM)
How it was run: (§1)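 For binding z-scores, the reference was random background probes on custom Agilent 4×180K protein-binding microarrays. These arrays were incubated 1 h with ligand-free nuclear receptor dimers in PBS pH 7.4, 2% milk, 0.02% Triton X-100, 1 mM DTT, 0.2 mg/mL BSA and 0.4 mg/ml salmon testes DNA. Fluorescence was scanned after antibody detection of each partner (one per run) and regression-normalized.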

[2] = system: LXRa:RXRa (NR concentration 270 nM, RXRa partner concentration 90 nM)
How it was run: as §1

[3] = system: LXRa homodimer (NR concentration 270 nM)
How it was run: as §1

[4] = system: LXRb:RXRa (NR concentration 270 nM, RXRa partner concentration 90 nM)
How it was run: as §1

[5] = system: LXRb homodimer (NR concentration 270 nM)
How it was run: as §1

[6] = system: PPARa:RXRa (NR concentration 270 nM, RXRa partner concentration 90 nM)
How it was run: as §1

[7] = system: PPARg:RXRa (NR concentration 180 nM, RXRa partner concentration 90 nM)
How it was run: as §1

[8] = system: PPARg:RXRa 270nM:90nM, anti-RXR (NR concentration 270 nM, RXRa partner concentration 90 nM)
How it was run: as §1

[9] = system: PPARg:RXRa 30nM:10nM, anti-RXR (NR concentration 30 nM, RXRa partner concentration 10 nM)
How it was run: as §1

[10] = system: PPARg:RXRa 90nM:30nM, anti-RXR (NR concentration 90 nM, RXRa partner concentration 30 nM)
How it was run: as §1

[11] = system: PPARg:RXRa DBDmut IVT, anti-RXR (DBD mutation: RXRa K156A/R161A, NR concentration 270 nM, RXRa partner concentration 90 nM)
How it was run: as §1

[12] = system: PPARg:RXRa IVT, anti-PPARg (NR concentration 270 nM, RXRa partner concentration 90 nM)
How it was run: as §1

[13] = system: PPARg DBDmut:RXRa IVT, anti-PPARg (DBD mutation: PPARg1 K132A/R137A, NR concentration 270 nM, RXRa partner concentration 90 nM)
How it was run: as §1

[14] = system: PPARg DBDmut IVT, anti-PPARg (DBD mutation: PPARg1 K132A/R137A, NR concentration 270 nM)
How it was run: as §1

[15] = system: PPARg homodimer (NR concentration 180 nM)
How it was run: as §1

[16] = system: PXR:RXRa (NR concentration 270 nM, RXRa partner concentration 90 nM)
How it was run: as §1

[17] = system: PXR homodimer (NR concentration 270 nM)
How it was run: as §1

[18] = system: RARa:RXR (NR concentration 270 nM, RXRa partner concentration 90 nM)
How it was run: as §1

[19] = system: RARa homodimer (NR concentration 270 nM)
How it was run: as §1

[20] = system: RARb:RXRa (NR concentration 270 nM, RXRa partner concentration 90 nM)
How it was run: as §1

| Sequence | PBM binding z-score [1] | PBM binding z-score [2] | PBM binding z-score [3] | PBM binding z-score [4] | PBM binding z-score [5] | PBM binding z-score [6] | PBM binding z-score [7] | PBM binding z-score [8] | PBM binding z-score [9] | PBM binding z-score [10] | PBM binding z-score [11] | PBM binding z-score [12] | PBM binding z-score [13] | PBM binding z-score [14] | PBM binding z-score [15] | PBM binding z-score [16] | PBM binding z-score [17] | PBM binding z-score [18] | PBM binding z-score [19] | PBM binding z-score [20] |
| --- | --- | --- | --- | --- | --- | --- | --- | --- | --- | --- | --- | --- | --- | --- | --- | --- | --- | --- | --- | --- |
| TAGCCTAGGGCATGCGGGCCAGTATAGTGTCGGC | -0.782 | -0.599 | -1.01 | -1.17 | -1.07 | -0.591 | -0.378 | -0.777 | -1.03 | -0.989 | -0.968 | 0.354 | -0.499 | -1.43 | -1.51 | -0.802 | -0.955 | -0.692 | -0.647 | 0.881 |
| ACTATTAGTTGAGACGAGGGCGACCGATAGGTTG | 0.0775 | -0.2 | 0.0498 | -0.401 | 8.35e-05 | -0.485 | 0.629 | -0.198 | 0.0514 | -0.0518 | 0.0234 | -0.184 | 0.772 | 0.784 | 0.303 | 0.205 | 0.117 | 0.144 | 0.456 | 0.332 |
| CCTAGGAGGACAACAGGAGGTCAGAGCTGCCAGA | 1.35 | 2.17 | 2.05 | 1.53 | -0.406 | 2.1 | 0.818 | 0.597 | -0.229 | 0.192 | 0.869 | 0.949 | -0.763 | -0.811 | 1.47 | 2.11 | 0.811 | 2.48 | 0.684 | 2.79 |
| GCTTATAGGTAATACAAGGTGAAAGTCCGATTGT | 0.773 | 2.61 | 0.251 | 0.934 | -0.275 | 1.5 | 0.93 | 1.22 | 0.379 | 0.916 | 3.24 | 2.78 | 1 | 1.03 | 0.685 | 0.829 | 0.193 | 1.93 | 1.06 | 0.613 |
| CGTCCAAGGACAGCAGGTCAGTGAAAGCGACGTG | 0.0413 | -0.0225 | -0.497 | -0.229 | -1.12 | 0.599 | 0.186 | -0.344 | -0.721 | -0.226 | 0.0757 | 0.113 | -1.43 | -0.869 | -0.0601 | 0.288 | -0.263 | 0.676 | -0.162 | 2.37 |
| ATCGAAAGGTCGACGAGCTGAGTATACACCGTTT | 4.14 | 3.16 | 0.028 | 2.59 | 0.389 | 4.22 | 2.33 | 2.87 | 1.17 | 1.72 | 0.472 | 1.18 | 0.525 | 1.06 | 0.589 | 2.22 | -0.245 | 2.78 | 0.204 | 3.72 |
| ATCTCTAGGTAAGACTCAGTTCAGTGTAGAACGC | 0.302 | 0.547 | 0.708 | 0.286 | 0.886 | 0.0925 | -0.0106 | 0.309 | 0.182 | 0.398 | 2.3 | 1.23 | 0.993 | 0.824 | 1.01 | 1.15 | 1.68 | 0.389 | 1.23 | 0.291 |
| ACTAGCAGGCGAAGGGTCACTCAAGATTAGTCCG | 2.18 | 2.19 | 0.132 | 2.12 | -0.71 | 3.72 | 5.6 | 5.62 | 3.86 | 6.27 | -0.0679 | 2.22 | -0.671 | -0.597 | 1.88 | 2.32 | -0.24 | 3.29 | -0.0684 | 3.31 |
| ATCTCTAGGTAAGACCCAGTTCAGTGAAGAACGC | 0.43 | 0.778 | 0.612 | 0.599 | 0.872 | 0.54 | 0.457 | 0.208 | 0.196 | 0.526 | 2.24 | 1.79 | 0.676 | 0.699 | 0.695 | 0.9 | 1.45 | 0.59 | 0.821 | 0.371 |
| CCAGAAAGGTGAGAAGGTAACTCAGCCTCGATTA | 0.521 | 0.782 | -0.167 | 0.842 | -0.293 | 2.47 | 1.02 | 1.49 | 0.32 | 0.796 | 2.89 | 1.98 | -0.302 | -0.361 | 1.15 | 0.319 | -0.419 | 1.28 | 0.133 | 2.67 |
| TCATATAGGTAAACAGGTGACAGTCCGTAAGTTA | 0.832 | 0.858 | 0.306 | 0.84 | -0.213 | 2.24 | 2.52 | 3.35 | 4.16 | 3.91 | 4.87 | 4.6 | 1.49 | 1.05 | 0.856 | 0.915 | 0.237 | 0.971 | 0.875 | 0.779 |
| CGACCGAGGGCATGAGTTGATAGCAAATGCCGAT | 0.304 | 0.28 | -0.485 | 0.286 | -0.854 | 0.989 | 0.738 | -0.153 | -0.657 | -0.438 | 0.432 | 0.376 | -0.421 | -0.612 | 0.0239 | 0.48 | -0.327 | 0.539 | -0.74 | 2.11 |
| CCTCGGAGCACAACAGGAGGTCAGAGCTGCCAGA | 0.811 | 1.54 | 1.97 | 1.4 | -0.755 | 1.65 | 0.0996 | 0.038 | -0.859 | -0.308 | -0.234 | 0.244 | -0.72 | -1.62 | 1.23 | 1.56 | 0.0895 | 2.01 | 0.0401 | 1.74 |
| ACTATTAGTTGAGACGAGGGCAACCTATAGGTTG | 0.678 | 0.287 | -0.0979 | 0.142 | 0.336 | 0.29 | 0.636 | -0.0542 | 0.31 | -0.00139 | -0.0527 | 0.486 | 1.43 | 1.25 | 0.36 | 1.39 | 0.585 | 1.09 | 0.942 | 0.936 |
